This is a sample that favours compounds with a hit; in the whole collection about 7.4% have one here.
M1 antag – antagonists of rat M1 muscarinic receptor | 64,000 tested, 3.4% active | P08482 | AID 628 | CHO-M1 cells, Fluo-4 calcium, ACh EC80 antagonist mode; stronger effect = lower value | B-score at 10 µM;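 active means calcium fluorescence response, raw or row-and-column corrected B-score, differing from the plate sample mean either way at a set confidence level, mostly lower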
FXIa mix inh – factor XIa (human) inhibition, mixture screen. purified FXIa, fluorogenic substrate, pooled mixtures. inhibition, % at 5 µM. 62,000 tested, 0.19% active. AID 680;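 further: each value is inhibition by a whole ten-compound pool holding the compound; 0% = enzyme with no mixture and 100% = wells lacking enzyme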
M1 agonist – M1 muscarinic receptor agonism | 64,000 tested, 3% active | B-score at 10 µM | AID 626 | CHO-M1 cells, Fluo-4 calcium fluorescence, agonist mode; stronger effect = higher value;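 active means fluorescence rise, raw or as B-score row- and column-corrected plate score, outside the 99.7% band of its plate's samples, either direction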
DAT uptake mod – modulates human dopamine transporter uptake under cocaine; LLC-PK1 hDAT cells, [14C]-dopamine uptake with cocaine IC80; actives deviate in either direction; 110,000 tested, 1.3% active; B-score at 10 µM; AID 449768; Q01959;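 active means Z score or B-score, a plate-position-corrected score, falls beyond the plate's 99.7% confidence bounds, in either direction; inactive means both scores lie inside the 99.7% bounds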;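 further: scored against the spread of the other compound wells on the same plate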
FXIIa inh mix – blocks human factor XIIa in pooled compound mixtures. P00748. inhibition, % at 5 µM. purified FXIIa, fluorogenic substrate. AID 684. 62,000 tested, 0.2% active;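 further: 0% = enzyme without compound and 100% = no enzyme blank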
D1 mod – allosterically modulates the human D1 dopamine receptor | B-score at 10 µM | AID 641 | HEK293 D1, CRE-luciferase, dopamine EC30 potentiation; actives deviate in either direction | 58,000 tested, 5.9% active | P21728;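 active means luminescence count or its row- and column-corrected plate score outside the 99.7% band of the plate's sample wells, on either side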
D1 PAM confirm – D1 receptor (human) allosteric modulation, confirmed | shares compounds with D1 mod | HEK293 D1 CRE-luciferase, dopamine EC30 potentiation; stronger effect = higher value | luminescence at 10 µM | 2,200 tested, 88% active | AID 642;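 active means luminescence in either of two replicates above the same-plate mean plus 3 SD of the low-dose dopamine control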
D1 ag no DA – secondary test of D1 modulators: activity without dopamine. shares compounds with D1 mod. HEK293 D1 CRE-luciferase, luminescence, no dopamine; stronger effect = higher value. AID 646. luminescence at 10 µM. 1,900 tested, 0.8% active; in the data active means luminescence above about 3900
Isoprot counter – counter-screen for D1 modulators: isoproterenol response in HEK293 cells; shares compounds with D1 mod; HEK293 D1 CRE-luciferase, isoproterenol EC30 counter-screen; calls only at 10 µM; 2,200 tested, 63% active; AID 647;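 active means luminescence in either replicate above plate mean of wells with a partly effective reference agonist dose plus 3 SD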;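 further: isoproterenol raises cAMP through native beta-adrenoceptor Gs so signal bypasses D1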
Numbers without * were called inactive. Unless noted, no stated cut-off is given here; in the data, active means inhibition above about 20% (passing the limit was not always enough); inactive means the rest.

How did COc1ccc(S(=O)(=O)N2CCSC2c2ccc(OC)c(OC)c2)cc1 (configuration not stated) do in these assays?
M1 antag: -0.629; FXIa mix inh: 6.2; M1 agonist: -1.16; DAT uptake mod: 0.237; FXIIa inh mix: -0.8; D1 mod: 4.17*; D1 PAM confirm: 10220*; D1 ag no DA: 1664; Isoprot counter: inactive

Results for O=C(c1ccccc1F)N1CCN=C1SCc1cccnc1 ?
M1 antag: -0.226; FXIa mix inh: -0.3; M1 agonist: -0.0384; DAT uptake mod: 0.219; FXIIa inh mix: 6.2; D1 mod: 0.44

How did Cc1ccc(-c2cc(C(F)F)nc(NCc3cccnc3)n2)cc1 do in these assays?
M1 antag: 0.636; FXIa mix inh: 9.1; M1 agonist: -0.462; DAT uptake mod: -0.117; FXIIa inh mix: 8.7; D1 mod: 12.6*; D1 PAM confirm: 16464*; Isoprot counter: active

How did Cn1c(=O)[nH]c(=O)c2c1nc(N1CCCCCC1)n2CCN1CCCCCC1 do in these assays?
M1 antag: -1.07; FXIa mix inh: 6.0; M1 agonist: 0.561; DAT uptake mod: 0.272; FXIIa inh mix: 6.9; D1 mod: 0.38

Results for c1csc(-c2nn3c(C4COc5ccccc5O4)nnc3s2)c1 (configuration not stated) ?
M1 antag: -0.146; FXIa mix inh: 4.9; M1 agonist: -0.638; DAT uptake mod: -0.092; FXIIa inh mix: 12.7; D1 mod: 8.63*; D1 PAM confirm: 18120*; D1 ag no DA: 1676; Isoprot counter: active

Results for CCOC(=O)c1[nH]c(C)c(C(=O)N2CCN(c3cccc(Cl)c3)CC2)c1C ?
M1 antag: -0.00644; FXIa mix inh: 3.2; M1 agonist: -0.0124; DAT uptake mod: 1.67; FXIIa inh mix: 7.4

What do the screens show for `CCOC(=O)c1c(NC(=O)CN(CC)CC)sc2c1CCN(C(=O)OCC)C2`?
FXIa mix inh: 5.8; DAT uptake mod: 0.564; FXIIa inh mix: -14.8; D1 mod: 6.12*; D1 PAM confirm: 8852*; D1 ag no DA: 1716; Isoprot counter: active

Results for COc1cc(-c2nnc3sc(Cc4ccccc4)nn23)cc(OC)c1OC ?
M1 antag: -0.0204; FXIa mix inh: 1.0; M1 agonist: -0.102; DAT uptake mod: 0.94; FXIIa inh mix: -15.7; D1 mod: 0.463

What do the screens show for `CC(=O)Nc1cc2c(cc1C(=O)C(C)C)OCCO2`?
M1 antag: 1.23; FXIa mix inh: -0.4; M1 agonist: -0.953; DAT uptake mod: 0.857; FXIIa inh mix: 4.6; D1 mod: 5.27*; D1 PAM confirm: 14100*; Isoprot counter: active

Results for CC(C)n1c(SCC(N)=O)nc2c1c(=O)[nH]c(=O)n2C ?
M1 antag: -0.331; FXIa mix inh: 1.8; M1 agonist: 0.5; DAT uptake mod: 0.169; FXIIa inh mix: 4.8; D1 mod: -0.0813

How did N#Cc1nc(-c2ccco2)oc1NCc1ccc(F)cc1 do in these assays?
M1 antag: -0.341; FXIa mix inh: 4.9; M1 agonist: -0.00443; DAT uptake mod: 0.708; FXIIa inh mix: 2.7; D1 mod: 6.57*; D1 PAM confirm: 12560*; D1 ag no DA: 1876; Isoprot counter: active

Results for O=c1[nH]c2cc3c(cc2cc1CN(CCc1ccccc1)Cc1nnnn1CC1CCCO1)OCO3 (configuration not stated) ?
DAT uptake mod: 0.226

How did CCn1cc(C2=NOC(C(=O)Nc3ccc4c(c3)OCO4)C2)c(C)n1 (configuration not stated) do in these assays?
M1 antag: 1.21; FXIa mix inh: 8.1; M1 agonist: -1.69; DAT uptake mod: 0.242; FXIIa inh mix: 11.6; D1 mod: 6.61*; D1 PAM confirm: 8608*; D1 ag no DA: 1720; Isoprot counter: active
